Source: PubChem BioAssay (NCATS)
Records with an inconclusive call do not appear. A number with no mark means an inactive call. Activity calls are given as the source filed them. Calls come from the whole dose curve; as a rule, active = well fitted inhibition curve with a large enough effect; inconclusive = small, poorly fitted or top-dose-only effect; inactive = flat fitted curve, though single readings scatter.

Molecular target: Calcium and integrin-binding protein 1 (Homo sapiens) (UniProt Q99828)
Test: Primary qHTS for Identification of Calcium Integrin Binding Protein 1 (CIB1) Competitor (AID 1508620);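 note: GST tagged CIB1 binding a fluorescein labelled alphaIIb integrin peptide tracer; top concentration of the series differs between compounds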
Conditions: CIB1-GST / FITC-alphaIIb peptide fluorescence polarization; series mostly up to 114 µM; activity change, negative = inhibition: at the top concentration
Outline: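 CIB1-GST (1 uM final) and compound incubated 15 min at room temperature before adding FITC-alphaIIb peptide tracer (100 nM final). Competition for binding read by fluorescence polarization (ex 480, em 540) after another 15 min at room temperature.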
% is set by controls: 0 for no effect and ±100 for the full control effect.

Chain of Calcium and integrin-binding protein 1 (Homo sapiens) (Q99828 whole entry, looked up): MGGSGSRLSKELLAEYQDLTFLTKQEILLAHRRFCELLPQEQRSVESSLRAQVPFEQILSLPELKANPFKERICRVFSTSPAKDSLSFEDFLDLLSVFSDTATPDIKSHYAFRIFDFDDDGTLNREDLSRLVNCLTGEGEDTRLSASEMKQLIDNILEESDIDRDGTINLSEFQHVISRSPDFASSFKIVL

SMILES	activity change, negative = inhibition	Potency
O=C(Nc1cccc(-c2nn3c(=O)cc(N4CCNCC4)nc3s2)c1)c1ccncc1	4.17%	
c1nc(NCCc2cnc[nH]2)c2cc(-c3ccc4c(c3)OCO4)ccc2n1		inactive
Cc1ccc(OCCn2c(CCNCC3CCCCC3)nc3ccccc32)cc1	-15.8%	
COc1ccc(NC(=O)c2cccnc2)cc1S(=O)(=O)Nc1ccc(Br)cc1	-0.452%	
O=[S+]([O-])(/C=C/c1nc(Nc2cc(F)cc(F)c2)c2ncn(CC(F)F)c2n1)c1ccccc1	3.18%	
NC(=O)C1CCN(c2ncc(Br)cn2)CC1	4.11%	
CC(C)(C)OC(=O)N1CCN(c2ccc(NCc3ccc(-c4ccc(C#N)cc4)o3)nc2)CC1	4.28%	
CCCCN(C)C(=O)Cn1nc(-c2ccc(F)cc2)ccc1=O	0.294%	
O=S(=O)(c1ccc2c(c1)OCCO2)N1CCN(S(=O)(=O)c2cccs2)CC1	-2.71%	
Cc1ccc(CNc2ncnc3cc(-c4ccc5c(c4)OCO5)ccc23)o1	-2.27%	
O=C1CCc2cc(S(=O)(=O)Nc3cccnc3)ccc2N1	5.83%	
O=S(=O)(NC[C@@H]1CCC[C@H](CNS(=O)(=O)c2c(F)cccc2F)C1)c1ccc2c(c1)OCCO2		inactive
Cc1cc(C)nc(NC(=S)N2CCN(c3nc(C)cnc3C)CC2)c1	1.5%	
NC(=O)c1cccc(C[C@H](C(=O)O)N2C(=O)c3ccc(C(=O)O)cc3C2=O)c1	-0.299%	
O=C(Nc1cc(C(F)(F)F)ccc1Cl)[C@H](O)CCc1ccccc1	1.48%	
O=C(Nc1ncc(Cc2ccc(C(F)(F)F)cc2)s1)c1ccc(-c2ccccc2[N+](=O)[O-])o1	3.62%	
CCOC(=O)C1CCN(C(=O)C(C)(C)NC(=O)Nc2cccc(C(=O)OC)c2)CC1	-16.4%	
O=C1CCCC2=C1C(c1[nH]ncc1Br)N=C(Nc1nc3ccccc3o1)N2 (centres undefined)	-18.5%	
O=C(Nc1ccc(Cl)c(Cl)c1)N1CCN(c2ccncc2)CC1	0.613%	
Cc1csc(CNc2ncnc3ccc(-c4cccc(Cl)c4)cc23)c1	1.23%	

SMILES	activity change, negative = inhibition	Potency
O=C(O)c1sc2c(c1-c1nc3ccccc3s1)CCNC2	-0.636%	
FC(F)(F)c1ccccc1-c1nc(NCc2ccc(Cl)cc2)c2ccccc2n1	0.567%	
CC(=O)Nc1cc2c(s1)CNCC2	2.06%	
O=[N+]([O-])c1cccc(S(=O)(=O)N2CCN(S(=O)(=O)c3ccc4c(c3)OCCO4)CC2)c1	-4.4%	
Oc1ccc(CNc2ccccn2)c2cccnc12	5.13%	
Cc1ccc(NS(=O)(=O)c2cc3c(cc2N2CCC2)NC(=O)CC3)cc1C	2.81%	
O=C(Nc1ccc(Cl)c([N+](=O)[O-])c1)Nc1cccc(-c2ccncc2)n1	1.84%	
Cc1cc2[nH]c3c(=O)n(Cc4ccccc4F)ncc3c2s1	-0.798%	
COc1cc(F)c(S(=O)(=O)N2CCCN(S(=O)(=O)c3ccc4c(c3)OCCO4)CC2)c(F)c1	0.418%	
O=C(O)c1ccc(-c2cccc(-c3nn4c(=O)cc(N5CCNCC5)nc4s3)c2)cc1	1.37%	
Cc1ccnc(NC(=S)N2CCCN(c3cccc(C(F)(F)F)c3)CC2)c1	-12.8%	
Cc1csc(CNc2ncnc3ccc(-c4ccc(C(C)O)o4)cc23)n1 (centres undefined)	-15.6%	
Cc1ccc(S(=O)(=O)NC(N)=NCCC[C@@H](N)C(=O)Nc2cc(C(F)(F)F)ccc2Cl)cc1	-4.65%	
O=S1(=O)N=C(Oc2cccc3ccccc23)c2ccccc21	-7.72%	
N#Cc1ccc(-c2csc(N3CCC(C(N)=O)CC3)n2)cc1	2.82%	
O=S(=O)(c1ccc2c(c1)OCCO2)N1CCN(S(=O)(=O)c2cccc(Cl)c2F)CC1	-2.63%	
CCOC(=O)C1CCN(C(=O)C2(NC(=O)Nc3ccc(F)cc3F)CCCCC2)CC1	3.07%	
O=C1CCCC2=C1C(c1ccccc1Cl)N=C(c1ccccn1)N2 (centres undefined)	-9.1%	
O=C1c2ccccc2C(=O)N1c1ccccn1	0.0842%	
